Pf growth 48h: Primary qHTS for delayed death inhibitors of the malarial parasite plastid, 48 hour incubation. P. falciparum luciferase growth in erythrocytes, 48 h. Potency, µM (top dose mostly 28.7 µM), inactives show top-dose activity change, negative = inhibition, usual class: inhibitors. 310,000 compounds, 5.9% hits; note: potency is the fitted concentration of half-maximal effect
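Luciferase-expressing parasites in RBCs, 2% Hct / 0.1% parasitemia final; RPMI 1640 + 0.5% Albumax; 37 C, 5% CO2, one generation; luminescence read-out, lower signal = inhibition.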
Lassa entry inh: qHTS for Inhibitors of binding or entry into cells for Lassa Virus | Lassa virus pseudotype entry inhibition, cell reporter | Potency, µM (titrated, usually from 37.9 µM), inactives show at the highest dose activity change, negative = inhibition, hits mostly inhibitors | 300,000 compounds, 1.2% hits | AID 540256, 2011; calls by dose curve; tested in HEK293 cells; note: potency is the fitted concentration of half-maximal effect; nearly all actives have a fitted effect of over 50% in size
Pf growth 96h: Primary qHTS for delayed death inhibitors of the malarial parasite plastid, 96 hour incubation; P. falciparum luciferase reporter growth, 96 h; Potency, µM (doses to about 28.7 µM), for the others: at the highest dose activity change, negative = inhibition, most hits filed as inhibitors; 320,000 compounds, 6.9% hits; AID 504834, 2011; note: potency is the fitted concentration of half-maximal effect
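Plates of compound plus infected erythrocytes (2% hematocrit, 0.05% parasitemia final) incubate 96 hours, 37 C, 5% CO2. Detection reagent added; reduced luminescence from the parasites' luciferase reporter flags inhibition.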
HCMV inh: qHTS Assay for inhibitors of the human cytomegalovirus (HCMV). HFF cells, HCMV-luciferase reporter, 72 h; hits give low values. activity change, negative = inhibition, % at 57.5 µM. 410,000 compounds, 4.5% hits. AID 1259415, 2018; in the data active = activity change below about -60%; inconclusive = no clear call, values can overlap the other calls; inactive = above about -39%
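Inhibition of viral replication was scored as loss of reporter luminescence in HFFs infected with HCMV-luciferase (MOI 1 PFU/cell) for 72 h; compounds tested at 2 doses, normalized to buffer and Salinomycin controls.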
HCV inhibitor: qHTS Assay for Inhibitors of Hepatitis C Virus (HCV); 340,000 compounds, 3.4% hits; Huh7.5.1 HCVcc-Cre infection, luciferase reporter, 44 h; Potency, µM (series often up to 41.8 µM), without a hit: top-dose activity change, negative = inhibition, hits mostly inhibitors; note: potency is the fitted concentration of half-maximal effect
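After 44 h co-culture of compound, cells and HCVcc-Cre (~0.5 moi), substrate is added for 15 min at room temperature and luciferase measured over 15 sec. Cells were seeded at 1,000/well and pre-cultured 4 h.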
Marburg entry inh: qHTS for inhibitors of binding or entry into cells for Marburg Virus. Marburg virus pseudotyped entry inhibition, cell reporter. Potency, µM (highest dose often 37.8 µM), for the others: top-dose activity change, negative = inhibition, most hits filed as inhibitors. 300,000 compounds, 1.8% hits. AID 540276, 2011; calls by dose curve; tested in HEK293 cells; note: potency is the fitted concentration of half-maximal effect
Starred values were filed as active, the others as inactive; ? = inconclusive; nt = no result shown; [ ] = another dose, or the depositor's remark. Shown are actives, neighbours in structure and some others; about 14% of the full set was active somewhere. Unless noted, calls come from the whole dose curve; as a rule, active = well fitted inhibition curve with a large enough effect; inconclusive = small, poorly fitted or top-dose-only effect, or another doubt; inactive = no such curve, though single readings can be large or run the other way. % is set by controls: 0 for no effect and ±100 for the full control effect.

SMILES | Pf growth 48h | Lassa entry inh | Pf growth 96h | HCMV inh | HCV inhibitor | Marburg entry inh
CCCC(=O)N1CCC1(C)C(=O)NS(=O)(=O)c1ccc(C(C)(C)C)cc1 (stereo not drawn) | nt | nt | nt | -26 | nt | nt
NNc1nc2cccnc2n(CCNc2ncc(C(F)(F)F)cc2Cl)c1=O | ? | 15% | 12µM* | ? | -30% | 6%[46.1 µM]
Cn1cc(C(=O)NC2CCCCCCC2)c(=O)c2cc(S(=O)(=O)N3CCCC3)ccc21 | ? | 6% | 8.3µM* | -24 | 12% | -21%
CCOC(=O)N1CCN(S(=O)(=O)Cc2ccccc2)CC1 | 37% | 1% | -10% | -4 | 0% | 0%
COc1ccc(Cl)cc1NC(=O)CN(c1cc(C)cc(C)c1)S(=O)(=O)c1c(C)n[nH]c1C | nt | ? | nt | -23 | nt | -28%[46.1 µM]
CC(C)C[C@H](NC(=O)c1nc[nH]c1C(=O)NCc1ccc(CNC(=O)OC(C)(C)C)cc1)C(=O)OCc1ccccc1 | ? | nt | ? | -23 | 15% | nt
COc1ccc(-n2ncc(C(=O)NCc3cccs3)c2C2CCN(C(=O)OC(C)(C)C)CC2)cc1 | nt | ? | nt | 0 | nt | nt
COc1ccc(C(C(=O)NC2CCCC2)N(C(=O)c2snc(-c3ccc(F)cc3)c2N)c2ccc(OC)cc2)cc1 (stereo not drawn) | ? | -6% | 5.2µM* | 0 | ? | -20%
O=S(=O)(NCc1csc(-c2cccnc2)n1)c1ccc2c(c1)OCCO2 | -3% | 14% | 2.9µM* | 11 | -5% | 15%
N=c1c2c(-c3ccccc3)c(-c3ccccc3)n(Cc3ccccc3)c2ncn1CCCn1ccnc1 | 0.93µM* | ? | 1.3µM* | -74* | 0.5µM* | ?
CCCCCCCC#Cc1ccccc1C=NS(=O)c1ccc(C)cc1 (stereo not drawn) | nt | nt | nt | nt | nt | 4%[14.2 µM]
O=C(c1ccc2c(c1)N(Cc1ccc(F)cc1)C(=O)c1ccccc1S2(=O)=O)N1CCCCCC1 | nt | -23%[46.1 µM] | nt | ? | nt | -15%[46.1 µM]
CCc1ccc2c(COC(=O)c3n[nH]c4ccccc34)cc(=O)oc2c1 | 1% | -21% | -6% | 94 | 10µM* | ?
Cc1ccc(NC(=O)C2CCCO2)cc1[N+](=O)[O-] (stereo not drawn) | 45% | -2% | 2.6µM* | -3 | -14% | ?
N/C(=N/OC(=O)c1ccccc1Cl)c1ncc([N+](=O)[O-])s1 | ? | ? | ? | 36 | 11µM* | ?
CCOc1ccccc1-c1cc(-c2n[nH]c(=S)n2CC)c2ccccc2n1 | 1.9µM* | 3% | 1.7µM* | 12 | ? | -30%
COc1ccc(/C=C2\CCn3c2nc2cc(C(=O)O)ccc2c3=O)cc1OC | 89% | -11% | -17% | -35 | -6% | -8%[46.1 µM]
COC(=O)c1ccccc1NC(=O)c1ccc(NC(=O)C2CCCO2)cc1 (stereo not drawn) | -6% | ? | 5% | 2 | ? | -14%
COc1ccccc1NC(=O)C1=C(C)NC(SCC(=O)c2ccccc2)=C(C#N)C1c1ccco1 (stereo not drawn) | 9.3µM* | -5% | nt | nt | 7.9µM* | ?
Cc1cc(-c2ccc(S(=O)(=O)Nc3ccccc3C)cc2)on1 | nt | -12%[46.1 µM] | nt | 5 | nt | nt
O=C(Cc1cccs1)Nc1nc(-c2ccc(F)cc2F)cs1 | nt | 1.6µM* | ? | 0 | 11µM* | ?
C/C(CCN1CCCc2nc(C)c(C)cc21)=N\O[C@H](C)CN1CCCc2nc(C)c(C)cc21 | nt | nt | nt | nt | nt | -41%[14.2 µM]
COc1ccc(C(=O)c2c(C)n(CCN3CCOCC3)c3ccccc23)cc1 | -15% | nt | 12µM* | -22 | nt | nt
COc1ccc([C@@H]2[C@@H](C(=O)N3CCOCC3)CC(=O)N2C(=O)CCc2ccccc2)cc1 | nt | nt | nt | -7 | nt | nt
COc1cccc(CNC(=O)CN(c2ccc(C)cc2)S(=O)(=O)N(C)C)c1OC | nt | 0%[46.1 µM] | nt | -18 | nt | 8%[46.1 µM]
CCOc1ccc(CCN2C(=O)C(=O)N([C@@H](Cc3ccccc3)CN3CCC[C@H]3CN3C(=O)C(=O)NC[C@@H]3CC(C)C)C[C@@H]2Cc2ccc(O)cc2)cc1 | nt | nt | nt | -40 | nt | nt
CCCn1c(N2CCN(CC(=O)c3c(C)n(C)c4ccc(OC)cc34)CC2)nc2c1c(=O)[nH]c(=O)n2C | ? | ? | 2.1µM* | -37 | -17% | ?
CCC(C)NC(=O)C1CC(c2cccc(OC)c2)=NO1 (stereo not drawn) | 9% | 10% | 10µM* | -24 | 12% | 2%
